Bioassay records (PubChem)
Rows were chosen to be rich in hits. Some 19% of all compounds tested hit in one or more screens of this group.
TDP1 cell noCPT = qHTS for Inhibitors of human tyrosyl-DNA phosphodiesterase 1 (TDP1): qHTS in cells in absence of CPT; DT40 Tdp1-/- hTDP1 cells, no CPT, ATP luminescence, 48 h; Potency, µM (doses to about 46.2 µM), for inactives: top-dose activity change, negative = growth inhibition, hits mostly inhibitors; actives 15% (n = 420,000); further: potency means the concentration at half of the fitted maximal effect; nearly all actives have a fitted effect of over 55% in size
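Cells were dispensed at 400 per well, compounds added by pin tool, plates incubated ≥48 hr at 37 °C, then CellTiter-Glo added for 30 min at room temperature before luminescence reading. Line: DT40 Tdp1-/- complemented with hTDP1; camptothecin omitted.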
DT40 TDP1 CPT = growth inhibition of DT40 Tdp1-/-;hTDP1 cells with camptothecin (screen for TDP1 inhibitors); chicken DT40 Tdp1-/-;hTDP1 cells + 20 nM CPT, ATP luminescence, 48 h; Potency, µM (series often up to 46.2 µM), inactives show top-dose activity change, negative = growth inhibition, hits mostly inhibitors; AID 686979; actives 12% (n = 420,000); further: potency means the concentration at half of the fitted maximal effect; nearly all actives have a fitted effect of over 55% in size
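Chicken DT40 Tdp1-/- cells stably complemented with human TDP1 were seeded at 400 cells/well in medium containing 20 nM camptothecin, exposed to pin-transferred compounds, and grown at 37 °C for at least 48 hr. Viability was read as ATP luminescence.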
IL1B secr inh = blocks inflammasome-driven IL-1 beta release; AID 743279; THP-1 LPS/ATP IL-1B secretion, AlphaLISA, 16 h; active compounds read low; actives 4.7% (n = 360,000); activity change, % at 57.5 µM; in the data active means activity change below about -50%; inconclusive means mostly about -30% to -49%
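THP-1 cells pretreated 1 hr with compounds (up to 57.5 uM final), then stimulated with LPS (250 ng/mL final) plus ATP (1.25 mM final); secreted IL-1B measured by AlphaLISA after 16 hr, decreased signal indicating inhibition.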
HT1080NT lethal = kills 2HG-producing HT-1080-NT fibrosarcoma cells | HT-1080-NT fibrosarcoma viability, CellTiter-Glo ATP luminescence, 48 h | Potency, µM (series often up to 46.1 µM), for the others: top-dose activity, negative = less viability, most hits filed as cytotoxic | actives 1.6% (n = 360,000);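 further: NT is the 2HG producing partner of a matched IDH1 knockdown line; potency means the concentration at half of the fitted maximal effect; 0% = DMSO-treated cells and -100% = media-only wells without cells; nearly all actives have a fitted effect of over 55% in size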
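750 cells/well, RPMI + 5% FBS; 2 h settle, compound pin-transfer, 48 h at 37 degrees C. CellTiter-Glo 10 min RT, luminescence. Normalized to DMSO and media-only wells.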
HT1080 IDH1KD tx = kills HT-1080 cells with IDH1 knockdown; actives 2% (n = 360,000); AID 686971; Potency, µM (top dose mostly 46.1 µM), without a hit: at the highest dose activity, negative = toxicity, usual class: cytotoxic; HT-1080 IDH1 knockdown viability, ATP luminescence, 48 h;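 further: potency means the concentration at half of the fitted maximal effect; 0% = DMSO wells and -100% = cell-free medium wells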
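IDH1KD HT-1080 cells, 750/well, RPMI + 5% FBS; compound pinned after 2 h settling; 48 h, 37 °C; CellTiter-Glo luminescence; % activity normalised to DMSO and no-cell wells; curves fitted, classed by r2 and efficacy.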
Starred values were filed as active, the others as inactive; u = inconclusive; x = no result given. Unless noted, the call rests on the fitted dose curve; in most records, active means well fitted curve in the direction sought with a large enough effect; inconclusive means small, poorly fitted or top-dose-only effect, or another doubt; inactive means no such curve, though single readings can be large; an effect the other way counts as inactive or inconclusive. Unless noted, on the % scale 0 is the no-effect control and ±100 the full control effect.

SMILES	TDP1 cell noCPT	DT40 TDP1 CPT	IL1B secr inh	HT1080NT lethal	HT1080 IDH1KD tx
CC1CCN(C(=O)CCNC(=O)Cn2cnc3sc4c(c3c2=O)CCCC4)CC1	-16%	-22%	-1	-3%	-11%
Cc1ccc(C2CC(c3cccs3)=NN2C(=O)c2ccc(Br)o2)cc1 (centres undefined)	u	u	-29	-6%	-18%
COc1ccc(CC(=O)Nc2c(C(=O)N3CCN(c4ccccc4OC)CC3)oc3ccccc23)cc1OC	23µM*	u	22	-14%	-14%
CCOC(=O)c1c(CSc2ccc(C)cc2)n(C)c2cc(Br)c(O)c(CN(C)C)c12	8.2µM*	u	0	u	u
CC(Oc1ccc(Br)cc1)c1nc2c3ccccc3nc(=S)n2[nH]1 (centres undefined)	15µM*	u	14	u	-12%
C#CCN(C(=O)C1CCC(=O)N(CCc2cccc(F)c2)C1)C1CCCCC1 (centres undefined)	6.5µM*	18µM*	2	4%	-3%
COC(=O)CSc1ccccc1C(=O)OC	-9%	0%	0	8%	-2%
CCCCOc1ccc(-c2ncc(N)cn2)cc1	-14%	-1%	-1	-3%	0%
CC(CNC(=S)Nc1cc(F)cc(F)c1)CSc1ccc(Cl)cc1 (centres undefined)	26µM*	u	-97*	18µM*	u
CCc1nc2c(OCc3cc(Cl)cc(Cl)c3)cccn2c1N(C)C(=O)c1cccc(OC)c1	u	u	-56*	u	u
CC(C)c1ccc(S(=O)(=O)N2CCN(C(=O)n3ccnc3)CC2)cc1	-1%	u	u	0%	-1%
CCN1CCN(c2cc(C(C)C)nc3c(-c4ccccc4)c(C)nn23)CC1	21µM*	12µM*	x	u	16µM*
Cc1cc(-c2c(C)[nH]n(-c3ccccc3)c2=O)n(-c2ccccc2)n1	1%	-22%	6	2%	-2%
COC(=O)N1CCCCC1c1cc(C(=O)NCc2cccnc2)no1 (centres undefined)	-1%	-4%	21	4%	16%
CC(CCc1ccccc1)NC(=O)C1CCN(S(=O)(=O)c2cnc[nH]2)CC1 (centres undefined)	-6%	-1%	-55*	6%	10%
COc1ccc(-c2nc3cnc(N4CCOCC4)nc3n(Cc3cccc(OC)c3)c2=O)cc1	-19%	10%	x	x	x
COc1ccc(Cl)cc1N(C)C(=O)Cc1noc2ccc(C)cc12	18µM*	16µM*	x	x	x
COCCCNC(=O)C[C@@H]1C[C@@]2(C(=O)OC)CC(C)(C)CC=C2N(Cc2ccccc2)C1=O	-10%	u	-28	0%	-4%
C#CCOCCOCCOCCNc1nc(N2CCOCC2)nc(N2CCN(C(=O)[C@H](Cc3cc4ccccc4[nH]3)n3cc([C@@H](N)C(C)CC)nn3)CC2)n1 (some centres undefined)	-26%	-7%	u	-6%	-6%
Cc1csc(NC(=O)CSc2nc(C(C)C)nc3c2c(=O)n(C)c(=O)n3C)n1	4.6µM*	10µM*	6	-28%	-10%
CCOC(=O)C1=C(C)N=c2s/c(=C/c3ccc(OCC(=O)O)cc3)c(=O)n2C1c1cc(OC)c(OC)c(OC)c1 (centres undefined)	-2%	0%	-9	-1%	1%
COc1ccc(C2c3cc4c(cc3OC(NNC(N)=O)C2C)OCO4)cc1 (centres undefined)	u	u	16	u	16µM*
CC(C)NS(=O)(=O)c1ccc(NC(=O)C(C)Oc2ccc(C(=O)c3ccccc3)cc2)cc1 (centres undefined)	18µM*	23µM*	10	u	u
Oc1ccc(C2CNCCc3c2cc(O)c(O)c3Cl)cc1 (centres undefined)	-4%	u	-1	-2%	1%
O=C(NCC1CCCN(Cc2ccccc2F)C1)c1cccc(C(F)(F)F)c1 (centres undefined)	4%	-28%	-11	4%	1%
O=C(c1ccc2c(c1)N(Cc1ccc(Cl)cc1)C(=O)c1ccccc1S2(=O)=O)N1CCN(c2ccccn2)CC1	23µM*	16µM*	x	x	x
CCOC(=O)C1=C(c2ccccc2)NC(=O)NC1c1cc(Cl)c(O)c(OC)c1 (centres undefined)	u	-22%	-2	-21%	-12%
O=[N+]([O-])c1cccc(-c2n[nH]c(=S)n2-c2ccc(Br)cc2)c1	u	-18%	-5	-16%	-14%
CCCC(O)(CCN(C)C)c1ccc(OC)cc1 (centres undefined)	u	1%	-5	11%	11%
